# Where “and” joins values, the source holds several entries; their conditions need not be identical. Identical values can stand only once. Some structures have more than one record in an assay (separate samples or runs), and their calls can disagree. Calls of active or inactive are those of the source. Where a call stands in place of a potency, no number is given. Unless noted, calls follow the shape of the dose curve; as a rule, active = well fitted curve in the direction sought with a large enough effect in the repeat runs; inconclusive = weak or mixed curves; inactive = no such curve, though single readings can be large; an effect the other way counts as inactive or inconclusive.
# How the values were obtained:
# [1] = qHTS assay to identify small molecule antagonists of the glucocorticoid receptor (GR) signaling pathway - cell viability counter screen (AID 720693); also: nearly all actives have a fitted effect of over 55% in size
# [2] = qHTS assay for identifying genotoxic compounds that show differential cytotoxicity against isogenic chicken DT40 cell lines with known DNA damage response pathways - wild type cell line (AID 743012); also: nearly all actives have a fitted effect of over 60% in size; also: potency is read from the fitted curve at half-maximal effect
# Outline: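 Luminescent ATP viability signal (CellTiter-Glo, 30 min RT) recorded after wild type DT40 cells were incubated with compounds for 40 h at 37 C/5% CO2.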
# [3] = qHTS assay for identifying genotoxic compounds that show differential cytotoxicity against isogenic chicken DT40 cell lines with known DNA damage response pathways - Rev3 mutant cell line (AID 743014); also: nearly all actives have a fitted effect of over 55% in size; also: potency is read from the fitted curve at half-maximal effect
# [4] = qHTS assay for identifying genotoxic compounds that show differential cytotoxicity against isogenic chicken DT40 cell lines with known DNA damage response pathways - Rad54/Ku70 mutant cell line (AID 743015); also: nearly all actives have a fitted effect of over 60% in size; also: potency is read from the fitted curve at half-maximal effect
# [5] = qHTS assay to identify small molecule antagonists of the androgen receptor (AR) signaling pathway - cell viability counter screen (AID 743033; also: nearly all actives have a fitted effect of over 45% in size)
# [6] = qHTS assay to identify small molecule antagonists of the androgen receptor (AR) signaling pathway using the MDA cell line - cell viability counter screen (AID 743041; also: nearly all actives have a fitted effect of over 45% in size)
# Outline: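 Viability read by CellTiter-Fluor fluorescence in the same wells as the antagonist screen, added after 15.5 h of a 16 h, 37C exposure. Human breast carcinoma MDA-kb2 AR-luc cells, compounds co-dosed with agonist R1881.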
# [7] = qHTS assay to identify small molecule antagonists of the thyroid receptor (TR) signaling pathway - cell viability counter screen (AID 743064); also: nearly all actives have a fitted effect of over 50% in size; also: potency is read from the fitted curve at half-maximal effect
# Outline: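 Rat GH3 pituitary tumor cells stably expressing two TR response elements driving luciferase were plated, rested 4 h, then dosed with library compounds and T3 (1 nM final). After 23.5 h at 37 °C, CellTiter-Fluor was added for 30 min and fluorescence recorded.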
# [8] = qHTS assay to identify small molecule antagonists of the thyroid receptor (TR) signaling pathway (AID 743065); also: nearly all actives have a fitted effect of over 55% in size; also: potency is read from the fitted curve at half-maximal effect
# Outline: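 Antagonism measured as loss of luciferase signal in GH3 cells stably carrying a TRE-luciferase reporter, co-treated with compound and T3 (1 nM final) for 23.5 h at 37 C. Viability was read in the same well by CellTiter-Fluor.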
# [9] = test system: thyroid hormone receptor (rat, GH3 cells); experiment: qHTS assay to identify small molecule agonists of the thyroid receptor (TR) signaling pathway (AID 743066; calls by dose curve)
# [10] = qHTS assay to identify small molecule antagonists of the estrogen receptor alpha (ER-alpha) signaling pathway - cell viability counter screen (AID 743074; calls by dose curve;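 also: HEK293 cells carrying ER-alpha-UAS-bla reporter stimulated with 17beta-estradiol; nearly all actives have a fitted effect of over 45% in size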)
# [11] = qHTS assay to identify small molecule antagonists of the estrogen receptor alpha (ER-alpha) signaling pathway using the BG1 cell line - cell viability counter screen (AID 743081);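 also: compound given together with 17beta-estradiol as the ER stimulus; series mostly up to about 70 µM; nearly all actives have a fitted effect of over 45% in size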
# Aromatase (Homo sapiens) = Aromatase (Homo sapiens) (UniProt P11511); experiment: qHTS assay to identify aromatase inhibitors (AID 743083); also: nearly all actives have a fitted effect of over 55% in size; also: potency is read from the fitted curve at half-maximal effect
# Sequence of Aromatase (Homo sapiens) (P11511 whole entry, looked up): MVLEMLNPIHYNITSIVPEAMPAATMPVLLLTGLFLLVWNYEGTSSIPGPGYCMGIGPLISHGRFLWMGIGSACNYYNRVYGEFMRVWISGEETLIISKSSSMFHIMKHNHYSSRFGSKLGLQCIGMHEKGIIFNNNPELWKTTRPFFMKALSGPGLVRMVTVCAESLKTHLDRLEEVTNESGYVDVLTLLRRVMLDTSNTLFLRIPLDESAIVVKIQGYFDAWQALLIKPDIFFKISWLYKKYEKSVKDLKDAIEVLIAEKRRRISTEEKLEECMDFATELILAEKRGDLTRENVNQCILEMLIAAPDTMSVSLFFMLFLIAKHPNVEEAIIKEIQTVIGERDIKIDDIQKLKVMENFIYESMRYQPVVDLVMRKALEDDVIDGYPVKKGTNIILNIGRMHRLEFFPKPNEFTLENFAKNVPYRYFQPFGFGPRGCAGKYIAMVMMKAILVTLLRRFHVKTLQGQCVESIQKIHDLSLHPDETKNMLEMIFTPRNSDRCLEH
# [12] = target: Estrogen receptor (Homo sapiens) (UniProt P03372); experiment: qHTS assay to identify small molecule antagonists of the estrogen receptor alpha (ER-alpha) signaling pathway (AID 743069; active = well fitted curve in the direction sought with a large enough effect in the signal ratio in the repeat runs, not every such curve was filed as active; inconclusive = weak or mixed curves, or effect the other way; inactive = no such curve, though single readings can be large or run the other way; the % refers to the signal ratio)
# Sequence of Estrogen receptor (Homo sapiens) (P03372 whole entry, looked up): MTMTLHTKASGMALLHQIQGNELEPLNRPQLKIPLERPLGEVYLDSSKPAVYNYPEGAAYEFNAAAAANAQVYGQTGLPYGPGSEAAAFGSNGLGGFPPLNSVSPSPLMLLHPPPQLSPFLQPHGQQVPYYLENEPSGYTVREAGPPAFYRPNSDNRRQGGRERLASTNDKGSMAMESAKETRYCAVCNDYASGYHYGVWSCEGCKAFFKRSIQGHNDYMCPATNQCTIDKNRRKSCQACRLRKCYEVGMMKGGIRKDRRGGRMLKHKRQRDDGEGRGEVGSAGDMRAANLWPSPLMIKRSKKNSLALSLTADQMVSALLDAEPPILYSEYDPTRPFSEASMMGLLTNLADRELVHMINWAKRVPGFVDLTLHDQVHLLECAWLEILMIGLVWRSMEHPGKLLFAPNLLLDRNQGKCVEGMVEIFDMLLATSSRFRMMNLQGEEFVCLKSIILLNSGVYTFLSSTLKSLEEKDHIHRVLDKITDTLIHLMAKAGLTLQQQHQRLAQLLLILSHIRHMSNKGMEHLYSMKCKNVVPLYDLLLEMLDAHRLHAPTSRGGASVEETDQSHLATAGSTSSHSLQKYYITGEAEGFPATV
# Outline: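 Antagonist mode: compounds in DMSO were co-added with 17beta-estradiol to ER-alpha-bla HEK293 cells (2% charcoal-stripped serum) and left 18 h at 37C. Reporter inhibition was measured as FRET fluorescence after 2 h LiveBLAzer substrate at room temperature.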
# [13] = target: Estrogen receptor (Homo sapiens) (UniProt P03372); experiment: qHTS assay to identify small molecule agonists of the estrogen receptor alpha (ER-alpha) signaling pathway (AID 743075; calls by dose curve;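 also: HEK293 GripTite cells with ER-alpha and UAS-driven beta-lactamase reporter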; also: potency is read from the fitted curve at half-maximal effect)
# [14] = target: Estrogen receptor (Homo sapiens) (UniProt P03372); experiment: qHTS assay to identify small molecule agonists of the estrogen receptor alpha (ER-alpha) signaling pathway using the BG1 cell line (AID 743079); also: nearly all actives have a fitted effect of over 20% in size; also: potency is read from the fitted curve at half-maximal effect
# [15] = qHTS assay to identify small molecule antagonists of the estrogen receptor alpha (ER-alpha) signaling pathway using the BG1 cell line (AID 743080; calls by dose curve;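 also: BG1 cells stimulated with 17beta-estradiol alongside compound; series mostly up to about 70 µM; nearly all actives have a fitted effect of over 25% in size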)
# Outline: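 BG1-Luc-4E2 cells (endogenous full-length ER-alpha, stable 4×ERE-luciferase) were starved 5 days in phenol-red-free medium with 10% charcoal-stripped FBS, plated 24 h, then given compound plus 17beta-estradiol for 21.5 h at 37 C; ONE-Glo luminescence read after 30 min.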
# [16] = target: Androgen receptor (Homo sapiens) (UniProt P10275); experiment: qHTS assay to identify small molecule antagonists of the androgen receptor (AR) signaling pathway (AID 743035; active = well fitted inhibition curve with a large enough effect in the signal ratio in the repeat runs, not every such curve was filed as active; inconclusive = weak or mixed curves, or effect the other way; inactive = no such curve, though single readings can be large or run the other way; the % refers to the signal ratio)
# Sequence of Androgen receptor (Homo sapiens) (P10275 whole entry, looked up): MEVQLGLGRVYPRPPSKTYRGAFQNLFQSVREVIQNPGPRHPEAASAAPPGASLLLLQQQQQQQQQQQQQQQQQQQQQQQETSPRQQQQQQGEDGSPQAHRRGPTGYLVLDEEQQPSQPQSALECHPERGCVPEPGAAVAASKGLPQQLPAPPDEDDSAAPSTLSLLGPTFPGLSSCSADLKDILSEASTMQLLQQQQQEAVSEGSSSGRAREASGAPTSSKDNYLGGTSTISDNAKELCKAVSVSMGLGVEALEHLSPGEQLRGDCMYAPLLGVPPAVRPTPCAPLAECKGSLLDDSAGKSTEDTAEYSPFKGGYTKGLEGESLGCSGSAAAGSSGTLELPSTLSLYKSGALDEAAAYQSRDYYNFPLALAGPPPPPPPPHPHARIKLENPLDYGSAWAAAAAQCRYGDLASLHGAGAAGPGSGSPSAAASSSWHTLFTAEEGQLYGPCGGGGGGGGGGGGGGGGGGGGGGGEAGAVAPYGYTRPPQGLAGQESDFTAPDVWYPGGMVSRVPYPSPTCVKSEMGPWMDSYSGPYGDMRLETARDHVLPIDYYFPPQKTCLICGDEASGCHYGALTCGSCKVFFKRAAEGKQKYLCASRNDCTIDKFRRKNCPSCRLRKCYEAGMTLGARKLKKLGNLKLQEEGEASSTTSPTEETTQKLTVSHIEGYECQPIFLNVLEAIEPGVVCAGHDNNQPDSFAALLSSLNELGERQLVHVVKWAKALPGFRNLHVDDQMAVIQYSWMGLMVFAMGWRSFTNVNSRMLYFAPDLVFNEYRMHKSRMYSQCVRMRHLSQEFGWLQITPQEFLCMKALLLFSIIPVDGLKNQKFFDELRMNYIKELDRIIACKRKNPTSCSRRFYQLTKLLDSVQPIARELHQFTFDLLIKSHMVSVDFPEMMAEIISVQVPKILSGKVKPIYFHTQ
# Outline: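 Quantitative HTS of the Tox21 10K library used HEK293 AR-UAS-bla cells stimulated with R1881 alongside compound for 16 h at 37C, followed by beta-lactamase FRET detection (LiveBLAzer B/G, 2 h, RT).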
# [17] = target: Androgen receptor (Homo sapiens) (UniProt P10275); experiment: qHTS assay to identify small molecule agonists of the androgen receptor (AR) signaling pathway (AID 743036; active = well fitted activation curve with a large enough effect in the signal ratio in the repeat runs, with a control signal flat, not every such curve was filed as active; inconclusive = weak or mixed curves, or effect the other way; inactive = no such curve, though single readings can be large or run the other way; the % refers to the signal ratio)
# Outline: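 Quantitative HTS of the Tox21 10K library in HEK293 cells bearing a stably integrated UAS-controlled beta-lactamase reporter. Compound exposure lasted 16 h at 37C. Reporter activity was detected by FRET substrate fluorescence after 2 h at room temperature.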
# [18] = target: Androgen receptor (Homo sapiens) (UniProt P10275); experiment: qHTS assay to identify small molecule agonists of the androgen receptor (AR) signaling pathway using the MDA cell line (AID 743040; also: nearly all actives have a fitted effect of over 20% in size)
# Outline: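 Luciferase agonist assay: 16 h compound exposure at 37C without CO2 in MDA-kb2 AR-luc cells, whose MMTV promoter responds to both AR and GR. Luminescence measured after 30 min room-temperature incubation with ONE-Glo.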
# [19] = target: Androgen receptor (Homo sapiens) (UniProt P10275); experiment: qHTS assay to identify small molecule antagonists of the androgen receptor (AR) signaling pathway using the MDA cell line (AID 743042; also: nearly all actives have a fitted effect of over 55% in size)
# Outline: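 Antagonist mode: compounds plus R1881 agonist added to MDA-kb2 AR-luc cells, incubated 16 h at 37C. Luciferase reporter luminescence quantified, with multiplexed CellTiter-Fluor readout for cell viability.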
SMILES,outcome [1],Potency [2],Potency [3],Potency [4],outcome [5],outcome [6],Potency [7],Potency [8],outcome [9],Potency [10],outcome [11],Potency (Aromatase (Homo sapiens)),Potency [12],Potency [13],Potency [14],Potency [15],Potency [16],outcome [17],outcome [18],outcome [19]
O=[N+]([O-])c1ccc(Oc2ccc(Cl)cc2Cl)cc1,inactive,inactive and 61.1 µM (active),inactive and 61.1 µM (active),61.1 µM (active),inactive,inactive,inactive,inactive,inactive,inactive,inactive,inactive,–,–,–,–,–,–,–,–
CC(C)(Cl)Cl,inactive,inactive,inactive,inactive,inactive,inactive,inactive,inactive,inactive,inactive,inactive,inactive,–,–,–,–,–,–,–,–
C[C@]12CC[C@H]3[C@@H](CC[C@@]45O[C@@H]4C(O)=C(C#N)C[C@]35C)[C@@H]1CC[C@@H]2O,inactive,inactive and 61.1 µM (active),inactive and 27.3 µM (active),30.6 µM (active),–,inactive,–,–,–,inactive,inactive,inactive,–,–,–,–,–,–,–,–
Cc1ccc(N)cc1Cl,inactive,inactive,inactive,inactive,–,inactive,inactive,inactive,inactive,inactive,inactive,inactive,inactive,inactive,inactive,inactive,–,–,–,–
C=CC(N)=O,inactive,–,–,–,inactive,inactive,inactive,–,–,inactive,inactive,inactive,inactive,inactive,inactive,inactive,–,–,–,–
Clc1cccc(Cl)c1Cl,inactive,inactive,inactive,inactive,–,inactive,inactive,inactive,inactive,inactive,inactive,inactive,–,–,–,–,–,–,–,–
CCNc1nc(NC(C)(C)C)nc(SC)n1,inactive,–,60.3 µM (active),54.5 µM (active),inactive,inactive,inactive,–,inactive,inactive,inactive,inactive,inactive,inactive,inactive,inactive,–,–,–,–
O=NN1CCCCCCC1,inactive,inactive,inactive,inactive,–,inactive,inactive,inactive,inactive,inactive,inactive,inactive,inactive,inactive,–,inactive,–,–,–,–
CC(C)NC(=O)N1CC(=O)N(c2cc(Cl)cc(Cl)c2)C1=O,inactive,inactive,54.5 µM (active),–,–,inactive,–,inactive,inactive,inactive,inactive,inactive,inactive,inactive,inactive,inactive,–,–,–,–
CC(C)=C[C@@H]1[C@@H](C(=O)OCc2coc(Cc3ccccc3)c2)C1(C)C,inactive,inactive and 27.3 µM (active),inactive and 34.4 µM (active),–,inactive,inactive,inactive,inactive,inactive,inactive,inactive,inactive,inactive,inactive,inactive,inactive,–,–,–,–
CCOC(=O)c1ccccc1C(=O)OCC,inactive,inactive,inactive,inactive,–,inactive,inactive,inactive,inactive,inactive,inactive,inactive,inactive,inactive,inactive,inactive,–,–,–,–
C=CCO,inactive,inactive,inactive,inactive,–,inactive,inactive,–,–,inactive,inactive,inactive,–,–,–,–,–,–,–,–
COc1ccc2c3c1O[C@H]1[C@@H](O)C=C[C@H]4[C@@H](C2)N(C)CC[C@@]341,inactive,inactive,inactive,inactive,–,inactive,inactive,–,inactive,inactive,inactive,inactive,inactive,inactive,inactive,inactive,–,–,–,–
CCOP(OCC)OCC,inactive,inactive,inactive,inactive,–,inactive,inactive,inactive,inactive,inactive,inactive,inactive,inactive,inactive,inactive,inactive,–,–,–,–
CCC(C)(CC)c1cc(NC(=O)c2c(OC)cccc2OC)on1,inactive,52.4 µM (active),66 µM (active),46.7 µM (active),–,inactive,inactive,54.6 µM (active),inactive,inactive,inactive,inactive,–,–,–,–,–,–,–,–
Nc1ccc(Cc2ccc(N)cc2)cc1,inactive,inactive,inactive and 48.6 µM (active),inactive,–,inactive,inactive,inactive,inactive,inactive,inactive,inactive,–,–,–,–,–,–,–,–
c1ccc2c(c1)oc1ccccc12,inactive,inactive,inactive,inactive,–,inactive,inactive,inactive,inactive,inactive,inactive,–,–,–,–,–,–,–,–,–
CCCCCCCCCl,inactive,inactive,inactive,inactive,–,inactive,inactive,inactive,inactive,–,inactive,inactive,inactive,inactive,inactive,inactive,–,–,–,–

SMILES,outcome [1],Potency [2],Potency [3],Potency [4],outcome [5],outcome [6],Potency [7],Potency [8],outcome [9],Potency [10],outcome [11],Potency (Aromatase (Homo sapiens)),Potency [12],Potency [13],Potency [14],Potency [15],Potency [16],outcome [17],outcome [18],outcome [19]
Nc1ccc(Oc2ccc(N)cc2)cc1,inactive,–,inactive,–,inactive,inactive,inactive,–,–,inactive,inactive,54.5 µM (active),–,–,–,–,–,–,–,–
CON(C)C(=O)Nc1ccc(Cl)c(Cl)c1,inactive,–,inactive,inactive and 54.5 µM (active),–,inactive,inactive,–,inactive,inactive,inactive,inactive,inactive,inactive,inactive,–,–,–,–,–
O=Cc1cccc(Oc2ccccc2)c1,inactive,inactive,inactive,inactive,–,inactive,inactive,inactive,inactive,inactive,inactive,inactive,inactive,inactive,–,inactive,–,–,–,–
[O-][Cl+2]([O-])O,inactive,–,–,–,inactive,inactive,inactive,–,–,inactive,inactive,inactive,inactive,inactive,inactive,inactive,–,–,–,–
CCC[N+](=O)[O-],inactive,inactive,inactive,inactive,–,inactive,inactive,inactive,inactive,inactive,inactive,inactive,–,–,–,–,–,–,–,–
CN(C)[C@@H]1C(=O)C(C(N)=O)=C(O)[C@@]2(O)C(=O)C3=C(O)c4c(O)cccc4[C@@](C)(O)[C@H]3C[C@@H]12,inactive,inactive,inactive,inactive,–,inactive,inactive,inactive,inactive,inactive,inactive,inactive,–,–,–,–,–,–,–,–
CC(NC(C)(C)C)C(=O)c1cccc(Cl)c1 (configuration not stated),inactive,inactive,inactive and 23 µM (active),inactive,–,inactive,inactive,inactive,inactive,inactive,inactive,inactive,–,–,–,–,–,–,–,–
c1cc2c3c(cccc3c1)CC2,inactive,–,inactive,inactive and 61.1 µM (active),inactive,inactive,inactive,inactive,inactive,inactive,inactive,inactive,inactive,inactive,inactive,inactive,inactive,inactive,inactive,inactive
CC(C)(C)OOC(=O)c1ccccc1,inactive,inactive,inactive,inactive,–,inactive,inactive,inactive,inactive,inactive,inactive,inactive,–,–,–,–,–,–,–,–
CCOP(=S)(OCC)SCCSCC,inactive,inactive,–,inactive,inactive,inactive,inactive,inactive,inactive,inactive,inactive,inactive,–,–,–,–,–,–,–,–
CC(C)OC(=O)Nc1cccc(Cl)c1,inactive,inactive,inactive,inactive,–,inactive,inactive,inactive,inactive,inactive,inactive,inactive,inactive,inactive,inactive,–,–,–,–,–
CC1OC(C)OC(C)O1 (configuration not stated),inactive,inactive,inactive,inactive,–,inactive,–,–,–,inactive,inactive,inactive,–,–,–,–,–,–,–,–
CN=C=S,inactive,inactive,inactive,inactive,–,inactive,–,inactive,inactive,inactive,inactive,inactive,inactive,inactive,inactive,inactive,–,–,–,–
CC(C)(C)C(O)(CCc1ccc(Cl)cc1)Cn1cncn1 (configuration not stated),inactive,61.1 µM (active),61.9 µM (active) and 61.1 µM (active),69.4 µM (active) and 61.1 µM (active),–,inactive,68.6 µM (active),61.9 µM (active) and 61.1 µM (active),inactive,inactive,inactive,27.6 µM (active) and 48.6 µM (active),–,–,–,–,–,–,–,–
CN1C(=O)CN=C(c2ccccc2)c2cc(Cl)ccc21,inactive,inactive,inactive,–,inactive,inactive,inactive,–,inactive,inactive,inactive,–,–,–,–,–,–,–,–,–
O=S(=O)(c1ccc(O)cc1)c1ccc(O)cc1,inactive,inactive,inactive,inactive,–,inactive,inactive,inactive,inactive,inactive,inactive,inactive,inactive,15.6 µM [inconclusive] (active) and 24.5 µM [inconclusive] (active),3.88 µM (active) and 1.93 µM (active),inactive,–,–,–,–
COC(=O)NC(=S)Nc1ccccc1NC(=S)NC(=O)OC,inactive,61.1 µM (active),61.1 µM (active),–,inactive,inactive,inactive,inactive,inactive,–,inactive,inactive,inactive,inactive,inactive,inactive,–,–,–,–
Cc1ccc(N)cc1N,inactive,–,–,17.2 µM (active),inactive,inactive,inactive,inactive,inactive,inactive,inactive,inactive,inactive,inactive,inactive,inactive,–,–,–,–
